SIRT5 inh – SIRT5 desuccinylase inhibitors, primary screen, biochemical, fluorescence imaging, single point, set 5. 330,000 tested, 1.1% active. Purified SirT5, succinyl-peptide AMC, trypsin-coupled fluorescence. inhibition, % at 15 µM. NAD-dependent protein deacylase sirtuin-5, mitochondrial (Homo sapiens), Q9NXA8; in the data active means inhibition above about 15%; inconclusive means no clear call, values can overlap the other calls
ERp5 inh – inhibitors of ERp5-driven insulin aggregation, primary screen, biochemical, turbidity, absorbance 650 nm, single point. 90 min. AID 651711, 2012. 350,000 tested, 0.05% active. inhibition, % at 9.99 µM;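 active means mean replicate inhibition above about 25%, with every replicate also reaching it, limit read from the data, passing the limit was not always enough; inconclusive means only one of those two criteria met; inactive means neither criterion met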
Target sequence (Q15084 whole entry, looked up): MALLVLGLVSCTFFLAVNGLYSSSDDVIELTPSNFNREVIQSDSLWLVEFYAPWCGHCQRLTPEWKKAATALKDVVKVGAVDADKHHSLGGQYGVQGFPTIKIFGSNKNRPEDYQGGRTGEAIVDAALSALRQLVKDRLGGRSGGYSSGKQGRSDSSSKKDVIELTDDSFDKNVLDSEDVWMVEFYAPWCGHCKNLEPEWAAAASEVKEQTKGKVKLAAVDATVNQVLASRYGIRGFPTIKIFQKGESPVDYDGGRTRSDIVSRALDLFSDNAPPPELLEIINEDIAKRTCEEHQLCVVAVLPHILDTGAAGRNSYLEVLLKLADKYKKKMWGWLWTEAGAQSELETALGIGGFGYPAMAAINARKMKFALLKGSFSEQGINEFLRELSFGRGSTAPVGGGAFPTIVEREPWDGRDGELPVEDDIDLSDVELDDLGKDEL
DENV2 CPE – inhibitors of DENV2 cytopathic effect, primary screen, cell-based, plate reader, single concentration | DENV2-infected cells, cytopathic effect rescue | CPE inhibition, % at 9.99 µM | 350,000 tested, 1.7% active; in the data active means CPE inhibition above about 20%, passing the limit was not always enough; inconclusive means no clear call, values can overlap the other calls; tested in BHK-21 cells;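 further: 0% = median of neutral control wells and 100% = median of positive control wells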
PDI turbidity – inhibitors of human PDI, primary screen, biochemical, turbidity, single point, plate reader | PDI insulin aggregation turbidity, A650, 90 min | inhibition, % at 10 µM | 350,000 tested, 0.052% active | AID 588391, 2011;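 active means mean inhibition across replicates of 30% or more, whatever share of single replicates reach that level; inconclusive means mean inhibition below 30% while every single replicate reaches 30%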
The depositor's hits bear a star; ! = a repeat was not active. Compounds with a hit are over-represented: about 2.3% of the library has one in this group of screens.

For O=C(Nc1ccccc1)N1CCCCN2[C@@H](CO)[C@@H](c3ccc(Br)cc3)[C@@H]2C1 the results were SIRT5 inh 7, ERp5 inh -2 and DENV2 CPE 33*.
`O=C(NCC[C@@H]1CC[C@@H](NS(=O)(=O)c2cccc(F)c2)[C@@H](CO)O1)C1CCCCC1` gave SIRT5 inh 7, ERp5 inh -7 and DENV2 CPE 18.
For CCC(=O)N(C)C[C@@H]1Oc2ncc(Br)cc2C(=O)N([C@H](C)CO)C[C@H]1C the results were SIRT5 inh -4, ERp5 inh 2, DENV2 CPE 29*! and PDI turbidity 2.
Screening COc1ccc(S(=O)(=O)Nc2ccc3c(c2)C(=O)N([C@@H](C)CO)C[C@H](C)[C@@H](CN(C)Cc2ccc(C(F)(F)F)cc2)OCCCC[C@H](C)O3)cc1 returned SIRT5 inh 17*, ERp5 inh 1 and DENV2 CPE -9.
`COCC(=O)N(C)C[C@H]1Oc2ncc(Br)cc2C(=O)N([C@@H](C)CO)C[C@H]1C` gave SIRT5 inh 17*!, ERp5 inh -12, DENV2 CPE -2 and PDI turbidity 0.
CC(C)NC(=O)N1CCCCN2[C@H](CO)[C@H](c3ccc(C#Cc4ccccc4)cc3)[C@@H]2C1 was read as SIRT5 inh 7, ERp5 inh -5 and DENV2 CPE -10.
`COc1ccc(S(=O)(=O)N(C)C[C@@H]2OCCCC[C@H](C)Oc3ccc(NC(=O)Nc4ccc(F)cc4)cc3C(=O)N([C@H](C)CO)C[C@@H]2C)cc1` gave SIRT5 inh 15, ERp5 inh 0 and DENV2 CPE -3.
For COc1ccc(S(=O)(=O)Nc2ccc3c(c2)C(=O)N([C@@H](C)CO)C[C@@H](C)[C@@H](CN(C)Cc2ccc(C(=O)O)cc2)OCCCC[C@@H](C)O3)cc1 the results were SIRT5 inh 1, ERp5 inh -5 and DENV2 CPE 2.
For COCC#Cc1ccc2c(c1)O[C@@H](CN(C)S(=O)(=O)c1cccc(F)c1)[C@@H](C)CN([C@H](C)CO)S2(=O)=O the results were SIRT5 inh 19*!, ERp5 inh -2, DENV2 CPE -1 and PDI turbidity 0.
`C[C@@H]1CN([C@H](C)CO)C(=O)c2cccc(N(C)C)c2O[C@H]1CN(C)Cc1ccc(Cl)c(Cl)c1` gave SIRT5 inh -3, ERp5 inh 0 and DENV2 CPE -10.
`CCCC#Cc1ccc2c(c1)O[C@H](CN(C)S(=O)(=O)c1cccc(OC)c1)[C@H](C)CN([C@H](C)CO)S2(=O)=O` gave SIRT5 inh 17*!, ERp5 inh -3, DENV2 CPE 0 and PDI turbidity 5.
`CNC[C@@H]1Oc2ccc(NC(=O)C3CCCCC3)cc2C(=O)N([C@@H](C)CO)C[C@@H]1C` gave SIRT5 inh 5, ERp5 inh -6 and DENV2 CPE -6.
For CC(C)CC#Cc1ccc2c(c1)O[C@H](CN(C)S(=O)(=O)c1cccc(F)c1)[C@@H](C)CN([C@H](C)CO)S2(=O)=O the results were SIRT5 inh 16*, ERp5 inh 2 and DENV2 CPE -5.
Screening O=C(CN1CCOCC1)NCC[C@H]1CC[C@@H](NC(=O)c2ccc3c(c2)OCO3)[C@@H](CO)O1 returned SIRT5 inh 0, ERp5 inh 3 and DENV2 CPE -2.
`COc1ccc(NC(=O)Nc2ccc3c(c2)C(=O)N([C@H](C)CO)C[C@H](C)[C@@H](CN(C)S(=O)(=O)c2ccccc2)OCCCC[C@@H](C)O3)cc1` gave SIRT5 inh 9, ERp5 inh 6 and DENV2 CPE -4.
Screening COc1cccc(-c2ccc([C@H]3[C@@H](CO)N4C(=O)CN(C(=O)C5CCCC5)C[C@@H]34)cc2)c1 returned SIRT5 inh 9, ERp5 inh -1 and DENV2 CPE -6.
O=C(C[C@H]1CC[C@@H]2[C@H](COC[C@H](O)CN2C(=O)c2ccccn2)O1)N1CCN(c2ccccc2)CC1 was read as SIRT5 inh 9, ERp5 inh 4 and DENV2 CPE 39*.
COc1ccc(CN(C)C[C@H]2OCCCC[C@H](C)Oc3ccc(NS(=O)(=O)c4cn(C)cn4)cc3C(=O)N([C@@H](C)CO)C[C@H]2C)cc1 was read as SIRT5 inh 0, ERp5 inh 2 and DENV2 CPE 6.
`COc1ccc(CN(C)C[C@@H]2OCCCC[C@@H](C)Oc3ccc(NS(=O)(=O)c4cn(C)cn4)cc3C(=O)N([C@H](C)CO)C[C@@H]2C)cc1` gave SIRT5 inh 3, ERp5 inh 4 and DENV2 CPE 61*.
Screening CC(=O)N(C)C[C@H]1Oc2cc(C#Cc3ccncc3)ccc2S(=O)(=O)N([C@H](C)CO)C[C@@H]1C returned SIRT5 inh -2, ERp5 inh -3 and DENV2 CPE 2.
O=C(C[C@H]1CC[C@@H]2[C@H](COC[C@@H](O)CN2Cc2cccc(C(F)(F)F)c2)O1)NCCc1ccccc1 was read as SIRT5 inh -1, ERp5 inh -20 and DENV2 CPE 1.
`COc1ccccc1C(=O)Nc1ccc2c(c1)OC[C@H](C)NC[C@H](C)[C@H](OC)CN(C)C2=O` gave SIRT5 inh 0, ERp5 inh 2 and DENV2 CPE -12.
`COc1ccc(CN(C)C[C@@H]2OCCCC[C@H](C)Oc3ccc(NS(=O)(=O)c4ccc(F)cc4)cc3C(=O)N([C@@H](C)CO)C[C@H]2C)cc1` gave SIRT5 inh 1, ERp5 inh 8 and DENV2 CPE 59*.
For COc1ccc(NC(=O)Nc2ccc3c(c2)C(=O)N([C@@H](C)CO)C[C@@H](C)[C@@H](CN(C)S(=O)(=O)c2ccc(F)cc2)OCCCC[C@@H](C)O3)cc1 the results were SIRT5 inh 8, ERp5 inh -3 and DENV2 CPE 30*.
Screening CC(C)CC#Cc1ccc2c(c1)O[C@@H](CN(C)S(=O)(=O)c1cccc(F)c1)[C@H](C)CN([C@H](C)CO)S2(=O)=O returned SIRT5 inh 19*, ERp5 inh 4 and DENV2 CPE -1.
For COc1ccc(S(=O)(=O)N(C)C[C@@H]2OCCCC[C@@H](C)Oc3ccc(NC(=O)c4ccccc4)cc3C(=O)N([C@@H](C)CO)C[C@@H]2C)cc1 the results were SIRT5 inh 4, ERp5 inh 2 and DENV2 CPE 29*.
COc1ccc(S(=O)(=O)Nc2ccc3c(c2)C(=O)N([C@H](C)CO)C[C@@H](C)[C@H](CN(C)Cc2ccc(C(F)(F)F)cc2)OCCCC[C@H](C)O3)cc1 was read as SIRT5 inh 15* and ERp5 inh 4.
